# Shiga inhibitor: inhibitors of Shiga toxin in Vero cells; AID 2315; inhibition, % at 38.7 µM; 290,000 compounds, 9.2% hits; Vero cells, Shiga toxin protein synthesis inhibition reporter; in the data active = inhibition mostly above about 28%, no sharp cut-off; inactive = mostly below about 43%; note: 0% is about no effect
# Pf growth 48h: inhibits P. falciparum growth in the first generation, 48 h; P. falciparum luciferase growth in erythrocytes, 48 h; Potency, µM (titrated, usually from 28.7 µM), for inactives: top-dose activity change, negative = inhibition, actives largely listed as inhibitors; 310,000 compounds, 5.9% hits; note: potency is the fitted concentration of half-maximal effect; % is set by controls: 0 for no effect and ±100 for the full control effect
#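 Compounds are pin-transferred into medium, infected erythrocytes (2% hematocrit, 0.1% parasitemia final) are added, and plates sit one parasite generation at 37 C in 5% CO2. Detection reagent is then added and luminescence measured.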
# Giardia FBPA inh-1: inhibitors of Giardia lamblia fructose-1,6-bisphosphate aldolase | A8B2U2 | purified Giardia FBPA | Potency, µM (series often up to 59.6 µM), for the others: top-dose activity, negative = inhibition, actives largely listed as inhibitors | 290,000 compounds, 0.71% hits | AID 2451; note: potency is the fitted concentration of half-maximal effect; % is set by controls: 0 for no effect and ±100 for the full control effect; nearly all actives have a fitted effect of over 55% in size
# Target sequence (A8B2U2 whole entry, looked up): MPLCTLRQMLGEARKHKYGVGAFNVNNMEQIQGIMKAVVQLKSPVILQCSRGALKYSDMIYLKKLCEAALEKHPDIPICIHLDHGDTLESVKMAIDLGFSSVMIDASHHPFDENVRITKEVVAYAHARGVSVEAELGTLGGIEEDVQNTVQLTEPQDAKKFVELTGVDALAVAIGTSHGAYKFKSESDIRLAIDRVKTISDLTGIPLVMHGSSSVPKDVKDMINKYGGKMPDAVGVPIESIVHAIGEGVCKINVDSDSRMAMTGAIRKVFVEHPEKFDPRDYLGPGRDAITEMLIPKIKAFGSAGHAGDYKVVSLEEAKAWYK
#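 40 nM FBPA preincubated 10 min at RT with compound (up to 57.5 uM final), then substrate plus GAPDH/TPI/NAD/arsenate coupling and diaphorase/resazurin added. Fluorescence read after 20 min at RT, 525/598 nm.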
# NS1 inh: influenza NS1 inhibition; Potency, µM (highest dose often 46.1 µM), without a hit: at the highest dose activity, positive = more growth; 270,000 compounds, 0.4% hits; calls by dose curve; note: potency is the fitted concentration of half-maximal effect; actives are rising curves; nearly all actives have a fitted effect of over 50% in size
#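 Compounds were scored for reversing the slow growth caused by influenza A NS1 in S. cerevisiae, measured by optical density at 600 nm. Assay medium contained 2% galactose at pH 6.0; NS1-free yeast of the same strain were the positive control.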
# Pf growth 96h: inhibits malaria parasite growth, 96 h | Potency, µM (top dose mostly 28.7 µM), inactives show at the top dose activity change, negative = inhibition, actives largely listed as inhibitors | 320,000 compounds, 6.9% hits | P. falciparum luciferase reporter growth, 96 h; note: potency is the fitted concentration of half-maximal effect; % is set by controls: 0 for no effect and ±100 for the full control effect
#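 Plates of compound plus infected erythrocytes (2% hematocrit, 0.05% parasitemia final) incubate 96 hours, 37 C, 5% CO2. Detection reagent added; reduced luminescence from the parasites' luciferase reporter flags inhibition.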
# CHX counter: counter-screen hit for Shiga toxin inhibitors, cycloheximide; cell reporter, cycloheximide protein synthesis inhibition counterscreen; max response, %; 300,000 compounds, 12% hits; AID 2314; in the data active = max response mostly above about 13%, no sharp cut-off; inactive = mostly below about 14%; note: read at 38.3 µM for the half of the compounds with a filed dose; 0% is about no effect
# Giardia growth: blocks growth of Giardia lamblia trophozoites. shares compounds with Giardia FBPA inh-1. Giardia lamblia trophozoite growth inhibition. Potency, µM (highest dose often 57.5 µM), inactives show at the top dose activity change, negative = inhibition, hits mostly inhibitors. 1,500 compounds, 5% hits;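 note: potency is the fitted concentration of half-maximal effect; trophozoites exposed to compound for 48 h at 37 °C; % is set by controls: 0 for no effect and ±100 for the full control effect; nearly all actives have a fitted effect of over 70% in size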
# Mammalian tox: counter-screen for Giardia aldolase inhibitors: mammalian cell toxicity | mammalian cell viability counter-screen, qHTS | AID 2786 | 1,500 compounds, 4% hits | Potency, µM (highest dose often 57.5 µM), without a hit: top-dose viability change, negative = toxicity, actives largely listed as inhibitors | shares compounds with Giardia FBPA inh-1;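 note: Chinese hamster ovary cells used as mammalian cytotoxicity surrogate; viability measured as cellular ATP by luminescence; potency is the fitted concentration of half-maximal effect; compound exposure lasted 48 h before reading; % is set by controls: 0 for no effect and ±100 for the full control effect; nearly all actives have a fitted effect of over 60% in size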
# Giardia FBPA inh-2: confirmation of Giardia fructose-bisphosphate aldolase inhibitors; shares compounds with Giardia FBPA inh-1; purified Giardia aldolase enzyme activity, qHTS; Potency, µM (highest dose often 57.5 µM), for the others: top-dose activity change, negative = inhibition, usual class: inhibitors; 1,500 compounds, 5% hits; note: potency is the fitted concentration of half-maximal effect; % is set by controls: 0 for no effect and ±100 for the full control effect; nearly all actives have a fitted effect of over 45% in size
# Rabbit FBPA inh: selectivity test for Giardia aldolase inhibitors: rabbit aldolase | shares compounds with Giardia FBPA inh-1 | Rabbit muscle FBPA enzyme inhibition, selectivity counter-screen | Potency, µM (series often up to 57.5 µM), inactives show at the top dose activity, negative = inhibition, hits mostly inhibitors | 1,500 compounds, 4% hits | AID 2794; note: potency is the fitted concentration of half-maximal effect; % is set by controls: 0 for no effect and ±100 for the full control effect; nearly all actives have a fitted effect of over 60% in size
# Target sequence (P00883 whole entry, looked up): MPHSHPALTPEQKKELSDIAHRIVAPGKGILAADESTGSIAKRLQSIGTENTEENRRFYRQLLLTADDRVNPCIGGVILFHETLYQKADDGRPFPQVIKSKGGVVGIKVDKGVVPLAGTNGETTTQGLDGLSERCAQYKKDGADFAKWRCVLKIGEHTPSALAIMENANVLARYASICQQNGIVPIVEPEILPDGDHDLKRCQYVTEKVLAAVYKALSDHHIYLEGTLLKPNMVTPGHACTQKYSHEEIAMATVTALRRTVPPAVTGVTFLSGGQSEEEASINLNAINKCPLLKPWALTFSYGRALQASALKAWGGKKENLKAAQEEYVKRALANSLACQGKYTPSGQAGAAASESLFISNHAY
# GAPDH coupling: counter-screen for Giardia aldolase inhibitors: GAPDH coupling enzyme; shares compounds with Giardia FBPA inh-1; GAPDH coupling enzyme counterscreen, biochemical, qHTS; Potency, µM (series often up to 57.5 µM), for inactives: at the top dose activity change, negative = inhibition, usual class: inhibitors; 1,500 compounds, 6% hits; AID 2795; note: potency is the fitted concentration of half-maximal effect; % is set by controls: 0 for no effect and ±100 for the full control effect; nearly all actives have a fitted effect of over 55% in size
# Active calls of the source: *; ? = inconclusive; nt = no result given; ! = not confirmed by another sample; [ ] = remark or other dose. Sampled rows, rich in hits. Any-hit rate of the full collection: about 21%. Unless noted, calls come from the whole dose curve; as a rule, active = well fitted curve in the direction sought with a large enough effect; inconclusive = small, poorly fitted or top-dose-only effect, or another doubt; inactive = no such curve, though single readings can be large; an effect the other way counts as inactive or inconclusive.
SMILES,Shiga inhibitor,Pf growth 48h,Giardia FBPA inh-1,NS1 inh,Pf growth 96h,CHX counter,Giardia growth,Mammalian tox,Giardia FBPA inh-2,Rabbit FBPA inh,GAPDH coupling
CC(C)OC(=O)CC1C(=O)NCCN1C(=S)NC(=O)c1ccc(F)cc1 (stereo unspecified),-5,1%,16µM*,1%,3%,-1,-19%,-5%,7%,5%,8%
COc1ccccc1-c1n[nH]c(=S)n1N,28,-1%,16µM*,nt,-9%,-3,12%,-10%,4%,6%,8%
Cc1nc2ccccn2c1C(=O)NN,-4,4%,-10%,-8%,-4%,-1,nt,nt,nt,nt,nt
COc1ccc(S(=O)(=O)N2CCC(N3CCN(Cc4ccccc4)CC3)CC2)cc1,-7,2%,13µM*,nt,16%,-2,63%,-2%,5%,2%,16%
CC(=O)Oc1ccc(/C=N/NC2=NS(=O)(=O)c3ccccc32)cc1,-2,nt,7.9µM*,3%,?,-5,-26%,1%,10%,1%,12%
O=C(Nc1cc(S(=O)(=O)N2CCCCC2)ccc1Cl)C1=NN(c2ccccc2)C(=O)CC1,5,?,3%,7%,?,-4,nt,nt,nt,nt,nt
COc1cc(/C=N/NC2=NS(=O)(=O)c3ccccc32)cc(OC)c1OC,-7,?,7.9µM*,3%,34%,-2,-14%,6%,13%,8%,6%
COc1ccccc1COC(=O)c1ccc(S(=O)(=O)N2CCOCC2)cc1,nt,?,nt,nt,-29%,nt,nt,nt,nt,nt,nt
Cn1c(=O)c2c([nH]c(=S)n2Cc2ccc(Cl)cc2)n(C)c1=O,3,1%,8.9µM*,15%,?,-1,-1%[38.3 µM],-19%,-5%,-11%,-2%
CCCCC(c1nnnn1C(C)C)N1CCN(C(=O)c2ccco2)CC1 (stereo unspecified),-5,-13%,-13%,2%,12%,-1,nt,nt,nt,nt,nt
CC(C)CC(=O)N1CCN(Cc2ccc(C(F)(F)F)cc2)CC1,-6,-15%,32µM*,-16%,-26%,-1,-23%,-22%,6%,-5%,-13%
COc1ccc(C(=O)NC(=S)NCc2cccnc2)cc1Cl,-8,-25%,3%,-10%,0%,-5,nt,nt,nt,nt,nt
O=C(NC1CCCCCC1)C(=S)NC1CCCCC1,18,63%,18µM*,5%,-11%,10,?,7%,-8%,1%,3%
O=C(Nc1ccccc1)Nc1nncs1,-5,20%,-2%,-7%,-14%,-4,nt,nt,nt,nt,nt
COc1ccccc1-c1nnc2sc(COc3ccc(Cl)cc3)nn12,-11,?,2%,-85%,?,1,nt,nt,nt,nt,nt
Cc1ccccc1NC(=O)CN1CCN(C)CC1,-6,-14%,25µM*,8%,8%,-7,11%,-1%,1%,9%,12%
CCN1CCN(c2cc(C)c3cc(NC(=O)c4ccc(OC)c(OC)c4)ccc3n2)CC1,-17,nt,-5%,4%,-9%,4,nt,nt,nt,nt,nt
O=c1c2sccc2[nH]c(=S)n1-c1ccccc1,-3,-10%,18µM*,6%,-18%,1,?,1%,-4%,-4%,4%
CC1CN(C(=O)Cn2cc(SCC(=O)N3CCOCC3)c3ccccc32)CC(C)O1 (stereo unspecified),11,11%,nt,8%,?,24,nt,nt,nt,nt,nt
Cc1nn(C)c(C(=O)NC(=S)Nc2ccc([N+](=O)[O-])cc2)c1Cl,-2,3%,13µM*,-43%,-2%,2,-1%[10.4 µM],-9%,5%,7%,17%
O=C(Oc1c(CN2CCOCC2)cc(Cl)c2cccnc12)c1ccccc1F,72,-13%,16µM*,nt,2.1µM*,13,7.9µM*,7.9µM*,?,?,-27%
COc1ccc(C2C(C(C)=O)=C(O)C(=O)N2c2ccc(O)cc2)cc1 (stereo unspecified),-6,20%,-9%,9%,?,-1,nt,nt,nt,nt,nt
COC(=O)c1cc(/C=C/c2ccccc2)on1,-17,2%,-1%,-42%,0%,11,nt,nt,nt,nt,nt
COc1cc(NC(C)CCc2ccccc2)cc(OC)c1OC (stereo unspecified),-8,-22%,13µM*,?,3.7µM*,-3,-10%[10.4 µM],-25%,?,?,?
COC(=O)c1sc(NC(=S)NC(=O)c2cc(OC)c(OC)c(OC)c2)nc1C,-7,8%,3.2µM*,15%,0%,-1,2%[10.4 µM],-8%,7%,7%,10%
SMILES,Shiga inhibitor,Pf growth 48h,Giardia FBPA inh-1,NS1 inh,Pf growth 96h,CHX counter,Giardia growth,Mammalian tox,Giardia FBPA inh-2,Rabbit FBPA inh,GAPDH coupling
CCOC(=O)C1CCN(C(=O)C2CCN(c3ncnc4c3nc3n4CCCCC3)CC2)CC1,-4,-7%,nt,-14%,20%,-5,nt,nt,nt,nt,nt
COc1ccccc1-n1c(-c2ccco2)n[nH]c1=S,23,-8%,14µM*,11%,-16%,-3,3%[10.4 µM],6%,-3%,14%,-8%
COc1ccc(C(=O)OCC(=O)NCCCc2ccccc2)cc1[N+](=O)[O-],12,15%,3%,1%,22%,5,nt,nt,nt,nt,nt
O=C(NC1CCCCCC1)c1ccc[nH]c1=S,41,10%,16µM*,nt,?,14,?,4%,9%,2%,18%
COCC(=O)OC/C(O)=C(\C#N)c1nc2ccccc2[nH]1,14,-3%,16µM*,-1%,?,5,10%[10.4 µM],?,-1%,-1%,1%
CC(C)CC(=O)N1CCN(Cc2ccc(Cl)cc2)CC1,2,93%,28µM*,-10%,?,1,-30%,-3%,0%,4%,8%
Nc1ccc(Oc2ccc(F)cc2)nc1,-5,0%,-18%,1%,33%,-1,nt,nt,nt,nt,nt
Cc1c(NC(=O)CN2CCN(c3ccccc3)CC2)c(=O)n(-c2ccccc2)n1C,-18,15%,?,5%,35%,-1,nt,nt,nt,nt,nt
CN1CCN(C(=S)c2ccc(N(C)C)cc2)CC1,-1,33%,16µM*,5%,nt,6,?,23%,-16%,?,?
COc1ccccc1-n1c(CNC(=O)c2ccco2)n[nH]c1=S,-1,-2%,11µM*,4%,46%,-4,52%,9%,2%,1%,13%

# Assay outcomes from PubChem.
